Compounds with a hit are over-represented: about 1.1% of the library has one in this group of screens.
MMP-13 inhibitor = blocks human MMP13 activity | P45452 | MMP-13 fTHP FRET cleavage, Mca fluorescence | inhibition, % at 4 µM | 65,000 compounds, 0.07% hits | AID 570;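 active = inhibition above the mean of compound-free control plate wells plus 3 SD, cut at about 14% in these data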
FAK inh = FAK (human) kinase inhibition. biochemical FAK kinase activity assay. Q05397. 97,000 compounds, 0.84% hits. inhibition, %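 (tested at 7 µM)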
Mac1 fbg enh = enhancers of human CD11b/CD18 binding to fibrinogen | P05107+P11215 | K562 CD11b/CD18 adhesion to fibrinogen, ATPlite luminescence | activation, % at 10 µM | 93,000 compounds, 0.07% hits;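 active = 10 µM primary screen giving 50% or more activity, confirmed by 40% or more on retest at that dose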
Target sequence (P05107 whole entry, looked up, other chains not shown): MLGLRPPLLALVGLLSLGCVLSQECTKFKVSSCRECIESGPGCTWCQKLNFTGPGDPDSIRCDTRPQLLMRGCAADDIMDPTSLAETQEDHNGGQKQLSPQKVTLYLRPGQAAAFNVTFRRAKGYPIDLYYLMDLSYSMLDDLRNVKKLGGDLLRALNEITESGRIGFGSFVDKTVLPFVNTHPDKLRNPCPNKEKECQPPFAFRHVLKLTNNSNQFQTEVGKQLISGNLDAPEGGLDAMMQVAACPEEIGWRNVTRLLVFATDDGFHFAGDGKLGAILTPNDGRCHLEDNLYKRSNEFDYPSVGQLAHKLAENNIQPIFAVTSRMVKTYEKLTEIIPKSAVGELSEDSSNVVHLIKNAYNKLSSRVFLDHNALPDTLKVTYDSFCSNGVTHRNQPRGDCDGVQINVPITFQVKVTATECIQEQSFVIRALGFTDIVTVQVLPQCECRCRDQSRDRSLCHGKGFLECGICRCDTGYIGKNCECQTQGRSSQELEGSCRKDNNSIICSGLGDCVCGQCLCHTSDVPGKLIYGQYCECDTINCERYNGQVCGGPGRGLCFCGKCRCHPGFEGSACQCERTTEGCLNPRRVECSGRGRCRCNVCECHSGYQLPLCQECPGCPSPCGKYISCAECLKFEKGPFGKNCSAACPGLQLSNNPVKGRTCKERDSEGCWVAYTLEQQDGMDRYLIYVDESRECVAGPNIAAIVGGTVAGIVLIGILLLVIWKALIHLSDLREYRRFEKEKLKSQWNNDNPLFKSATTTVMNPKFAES
Mac1 fbg inh = inhibitors of human CD11b/CD18 binding to fibrinogen; P05107+P11215; K562 CD11b/CD18 adhesion to fibrinogen, ATPlite luminescence; Mn2+ added to activate the integrin; inhibition, % at 10 µM; 93,000 compounds, 0.54% hits;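 active = primary inhibition of 50% or more at 10 µM, then 40% or more on retest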
FAK inh confirm = FAK (human) inhibition confirmed. shares compounds with FAK inh. FAK kinase biochemical inhibition assay. inhibition, % at 7 µM. 750 compounds, 28% hits
Numbers stand for hits; n = inactive; x = not tested or not shown. Cut-off read from the data, not from the text of the source, unless noted: active = inhibition above about 19%; inactive = the rest.

SMILES | MMP-13 inhibitor | FAK inh | Mac1 fbg enh | Mac1 fbg inh | FAK inh confirm
Cn1c(SCC(=O)Nc2ccc3nc(SCC(=O)N4CCCC4)sc3c2)nnc1-c1ccc(N)cc1 | x | 31 | n | n | 32
CC(C)C(=O)Nc1nnn(C)n1 | n | n | n | n | x
CCN(CCCNC(=O)CCNC(=O)Cn1cnc2ccccc2c1=O)c1ccccc1 | n | n | n | n | x
COc1ccc(C2c3c(oc4ccc(Cl)cc4c3=O)C(=O)N2Cc2ccco2)cc1OC (stereo not drawn) | n | x | n | n | x
Cc1ccc2cc3cc(C(=O)NCc4ccco4)oc3nc2c1 | n | 21.1 | x | x | n
O=C(ONc1ccc(N=NC(=O)c2ccccc2O)cc1)c1ccccc1 | x | 80 | n | n | 22
O=C(NCc1ccccn1)C1C2C=CC(C2)C1C(=O)Nc1ccc(F)cc1 (stereo not drawn) | x | n | x | x | x
CCCc1[nH]nc2c1C(c1ccc(O)c(OC)c1)C(C#N)=C(N)O2 (stereo not drawn) | n | 20 | n | n | n
Cc1ccc(Nc2cc(C)nc(-c3ccccc3O)n2)cc1 | x | n | n | n | x
O=c1[nH]c(Nc2ccc(F)cc2)cc2ccccc12 | x | 36 | n | n | n
O=C(Nc1ccc2c(c1)oc1ccccc12)c1ccc2c(c1)OCO2 | n | n | n | n | x
O=C(Oc1ccc(-c2cnc3ccccc3n2)cc1)c1ccc(Br)o1 | x | 47 | n | n | 24
CCN(CC)C(=O)CSc1nc2ccc(NC(=O)CSc3nnc(N)s3)cc2s1 | x | 21 | x | x | n
CCOC(=O)c1cccc(NC(=O)CSc2nnc(-c3cccnc3)n2C)c1 | n | n | x | x | x
CCc1c(C)nc(SCC(N)=O)c(C#N)c1C | x | n | n | n | x
O=c1c(/C=N/O)c(Nc2ccccc2)nc2ccccn12 | n | 50 | n | n | 31
Cc1c(-c2ccc(Cl)cc2)oc(=O)c2c(N)n(-c3ccccc3)nc12 | x | 24 | n | n | n
O=C1c2ccccc2C(=O)c2c(NCc3cccnc3)cccc21 | x | 28 | x | x | n
Cc1cc(NC(=O)CSc2nc(C(C)C)nc3ccccc23)no1 | x | 44.8 | n | n | 27.9
Cc1ccc(C(C2C(=O)CC(C)(C)CC2=O)C2C(=O)CC(C)(C)CC2=O)s1 | x | 22 | x | x | n
CC(C)(C)C(=O)[C@@H]1[C@@H]2C(=O)N(Cc3ccccc3)C(=O)[C@@H]2[C@H]2c3ccccc3C=CN12 | x | n | n | n | x
CCCCc1c(O)nc2ccccn2c1=O | x | x | n | n | x
COc1cc(/C=C(/C#N)c2nc3ccccc3[nH]2)ccc1OCc1ccc(C(=O)O)o1 | x | n | n | n | x
c1coc(-c2nnc3sc(Cc4cccs4)nn23)c1 | n | 25.1 | n | n | n
COc1cc(C(=O)NCc2nnc(SCC(=O)Nc3cc(C)cc(C)c3)o2)cc(OC)c1OC | n | n | n | n | x
SMILES | MMP-13 inhibitor | FAK inh | Mac1 fbg enh | Mac1 fbg inh | FAK inh confirm
Cc1nnc(SCC(=O)NNC(=O)C(C)C)[nH]c1=O | x | x | n | n | x
CC(=O)[C@@H]1[C@@H]2C(=O)N(C3CCCCC3)C(=O)[C@@H]2C2c3ccccc3C=CN21 (stereo partly drawn) | x | n | n | n | x
N#Cc1c(NC(=O)CSc2ncnc3sccc23)oc(-c2ccco2)c1-c1ccco1 | n | 21.8 | n | n | n
COc1ccc(C)cc1NC(=O)C1CC(=O)OC12CCCCC2 (stereo not drawn) | n | n | n | n | x
CCOC(=O)C1CCN(c2nc3cc(OC)ccc3cc2C#N)CC1 | n | 19 | n | n | n
O=C(CCc1ccccc1O)N/N=C/c1ccc(Sc2cccc3cccnc23)o1 | x | n | n | n | x
Clc1ccc(-c2nnc3sc(Cc4cccs4)nn23)c(Cl)c1 | n | n | n | n | x
O=C(NC1CCCC1)c1ccc2nc(-c3ccco3)c(-c3ccco3)nc2c1 | n | 19 | n | n | n
CCC(=O)Nc1ccc(-c2nn3c(C)nnc3s2)cc1 | n | n | x | x | x
Cc1cc2n(c1)CCn1c(C)ccc1-2 | n | 23 | n | n | n
Cn1cnnc1SCC(=O)Nc1sc2c(c1C(N)=O)CCC2 | n | 23 | x | x | n
CCCCCCCC(=O)Nc1ccc(C(=O)N/N=C/c2cccc([N+](=O)[O-])c2)cc1 | x | 34 | n | n | n
O=C(O)c1ccccc1OCCOc1ccccc1C(=O)O | n | n | n | n | x
CCOC(=O)Cc1nnc2c(Nc3ccc(Cl)cc3)nc3nonc3n12 | n | n | n | n | x
O=C(c1ccco1)[C@@H]1[C@@H]2C(=O)N(c3ccc(F)cc3)C(=O)[C@@H]2C2c3ccccc3C=CN21 (stereo partly drawn) | n | 35 | n | n | n
CC(C)CN(C(=O)COC(=O)c1cc2c(s1)CCC2)C1CCS(=O)(=O)C1 (stereo not drawn) | n | 30.1 | n | n | n
Cc1ccc(-c2nc3ccccc3s2)cc1NC(=S)NC(=O)c1ccccc1 | x | n | n | n | x
Cc1ccc(CNc2ccc(O)cc2)cc1 | n | 52 | n | n | n
Cn1c(SCC(=O)N2CCCCC2)nc2c([nH]c3ccccc32)c1=O | n | 24 | n | n | n
CNc1cccc2c1C(=O)c1ccccc1C2=O | x | x | n | n | x
C=CCn1c(SCC(=O)/C(C#N)=C(\C)N)nnc1C1CCCCC1 | n | n | n | n | x
COc1ccc2cc3cc(C(=O)Nc4cc(OC)c(OC)c(OC)c4)oc3nc2c1 | x | n | n | n | x
CCOc1ccc(S(=O)(=O)Nc2ccccc2SC)c2cccnc12 | n | 20 | x | x | n
COCc1cc(C)nc2sc(C(=O)OC)c(N)c12 | n | n | n | n | x

Assay outcomes from PubChem BioAssay.
